S aureus QS inh: blocks AIP-induced quorum sensing reporter in S. aureus | inhibition, % at 2 µM | 0.3% of 24,000 active | S. aureus RN6390 RNAIII-GFP reporter, flow cytometry 3 h | AID 527;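 active = share of bacteria positive for the green fluorescent reporter and its mean brightness both inhibited by 50% or more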;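 note: 0% = AIP-stimulated control and 100% = unstimulated bacteria without AIP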
LNCaP diff act: activators of LNCaP prostate cell differentiation. AID 795. flow cytometry side scatter, 4 d. 0.56% of 24,000 active. side scatter shift, % at 10 µM;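 active = side scatter shift above 30%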;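 note: androgen-responsive LNCaP prostate cancer cells in charcoal-stripped serum medium; percent of cells past a gate set so DMSO wells show 10% shift; higher shift means more granular cells and more differentiation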
The depositor's hits bear a star; nt = no result shown. Compounds with a hit are over-represented: about 0.83% of the library has one in this group of screens.

SMILES	S aureus QS inh	LNCaP diff act
O=C(NCCN1CCOCC1)c1ccc(CS(=O)(=O)c2ccc(Cl)cc2)o1	-3	1
O=C1Nc2cc(C(=O)N3CCN(Cc4ccccc4)CC3)ccc2SC1N1CCOCC1 (configuration not stated)	8	15
Cn1nc(CC(=O)Nc2ncc(Br)s2)c2ccccc2c1=O	0	2
Nc1c(C(O)(C(F)(F)F)C(F)(F)F)ccc2ccccc12	63*	19
COc1ccc(C2C(C(=O)Nc3ccccn3)=C(C)Nc3ncnn32)c(OC)c1 (configuration not stated)	-1	1
Cc1nn(-c2ccccc2)c2sc(-c3n[nH]c(=S)o3)cc12	60*	4
CCc1ccc(-c2nc(CN3CCC(C(=O)N4CCN(c5ccccn5)CC4)CC3)c(C)o2)cc1	2	3
Cc1ccc(S(=O)(=O)c2c(C)nn(C(C)(C)C)c2OC(=O)C(C)(C)C)cc1	-13	6
COc1ccc(-c2noc(CCC(=O)NCCCN3CCC(C)CC3)n2)cc1	-2	2
N=c1c(C(=O)NC2CCCC2)cc2c(=O)n3ccccc3nc2n1C1CCCC1	-1	68*
COc1ccc2c(c1)CCc1c(C(=O)Nc3cc(C)n(Cc4ccc(Cl)cc4)n3)noc1-2	3	62*
CCN1CCCC1CNC(=O)c1cc2c(-c3ccc(Cl)cc3)nn(C)c2s1 (configuration not stated)	3	64*
COc1nc(-c2ccc(Cl)cc2)ccc1-c1noc(-c2ccncc2)n1	0	8
COc1ccc(Cl)cc1N1CCN(CCNC(=O)Nc2ccccc2C)CC1	0	45*
CC(C)OC(=O)CSc1nnc(Cc2ccccc2)n1Cc1ccco1	0	2
CC12C=CC3(CN(Cc4ccccc4)C(=O)C3C1C(=O)NCc1ccco1)O2 (configuration not stated)	-2	10
Cc1ccc(CN2C(=O)CCC2C(=O)NCCN2CCN(c3cccc(Cl)c3)CC2)cc1 (configuration not stated)	3	3
CCOC(=O)C1=C(C)N=c2s/c(=C\c3cccn3C)c(=O)n2C1c1cccc(OC)c1OC (configuration not stated)	6	11
CC(=O)Nc1sc2c(c1C#N)CCCCC2	-2	9
CCCCCn1c(S(=O)(=O)O)nc2ccccc21	-2	2
COc1cccc(C2NC(C)(C(=O)O)C3C(=O)N(C(C)C)C(=O)C23)c1O (configuration not stated)	3	8
CC1(C)S[C@@H]2[C@H](NC(=O)C(C(=O)O)c3ccccc3)C(=O)N2[C@H]1C(=O)O (some centres not stated)	-4	2
CCN1CCN(CCNC(=O)C2CCN(Cc3nc(-c4ccc(Cl)cc4)oc3C)CC2)CC1	1	44*
COc1cc(C2NC(C(=O)O)CS2)ccc1OCc1ccccc1C#N (configuration not stated)	-1	6
Cc1ccc(OCC(O)Cn2c(=N)n(CCN3CCCCC3)c3ccccc32)cc1 (configuration not stated)	0	58*
SMILES	S aureus QS inh	LNCaP diff act
CC(C)Cc1nc2oc3c(N4CCN(CCO)CC4)ncnc3c2c2c1CCCC2	3	32*
O=C(Cc1coc(-c2ccc(F)cc2)n1)NC1CCCCC1	-2	14
CC(=O)c1c(C)nc(-c2ccc3c(c2)OCO3)n1O	-3	12
Cc1ccccc1-c1nc(CN2CCC(C(=O)O)CC2)c(C)o1	-7	4
COc1ccc(N(CC(=O)Nc2nc3ccc(C)cc3s2)S(=O)(=O)c2c(C)nn(C)c2C)cc1	66*	6
O=C(CCCn1c(=S)[nH]c2cc3c(cc2c1=O)OCO3)N1CCc2ccccc2C1	66*	5
CC(C)NC(=O)c1cnc(N2CCN(c3ccccn3)CC2)c2ccccc12	-2	23
Cc1cccn2c(=O)c3cc(C(=O)NC(C)c4ccccc4)c(=N)n(CCCn4ccnc4)c3nc12 (configuration not stated)	2	37*
COc1ccc(-n2cc(-c3ccccc3)c3c(N4CCN(CCO)CC4)ncnc32)cc1	1	44*
Cc1ccc(CN2C(=O)CCC2C(=O)NCCCN2CCOCC2)cc1 (configuration not stated)	0	8
CN(C)c1ccc(CNn2cnnc2)cc1	0	4
O=C(NCCN1CCN(c2ccccc2F)CC1)c1cccn2c(=O)c3ccccc3nc12	-14	6
COc1ccc2cc3cc(C(=O)NCCN4CCN(c5ccccc5F)CC4)oc3nc2c1	1	4
CC1CCCCN1CCNC(=O)Cn1nc(-c2ccccc2)ccc1=O (configuration not stated)	1	1
Cc1cc(C)nc(N2CCC(C(=O)Nc3ccc(Oc4ccccc4)cc3)CC2)n1	1	33*
CCOCC(=O)Nc1c(C(=O)Nc2ccc(OC)cc2OC)oc2ccccc12	2	14
Cc1cc(=O)oc(C)c1C(=O)NCCCN1C(C)CCCC1C (configuration not stated)	0	14
Cc1ccccc1-c1nc(CN2CCC(C(=O)NCCC3=CCCCC3)CC2)c(C)o1	13	34*

Assay outcomes: PubChem BioAssay, NMMLSC
